Screening data (PubChem)
Lmaj promast: inhibitors of Leishmania major promastigote growth | Leishmania major promastigotes, resazurin fluorescence viability | inhibition, % at 10 µM | 200,000 compounds, 9% hits; in the data active = inhibition above about 50%;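 also: promastigotes grown with compound for 44 hours at 28 °C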
WT yeast gro inh: growth inhibition of WT yeast, mitochondrial fusion screen; mitochondrial fusion phenotypic screen, WT strain; inhibition, % at 10 µM; 190,000 compounds, 2.1% hits; AID 1362; in the data active = inhibition above about 58%; tested in S. cerevisiae
Insulin prom up: MIN6 insulin promoter up-regulation | 190,000 compounds, 0.3% hits | MIN6 insulin promoter-GFP reporter, high-content imaging; hits give high values | z-score at 5 µM;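 active = z-score above 3 at 5 µM with at least 500 cells counted in the well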
KCC2 mod: modulates chloride dependent transport by human KCC2 | AID 1456 | B-score of Tl+ flux slope (higher = more flux/activation; lower = inhibition) at 10 µM | KCC2 cells, thallium flux FluoZin-2 fluorescence | 190,000 compounds, 2.2% hits;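 active = thallium flux slope and its plate-corrected score both differing from the plate sample mean at a set confidence after two filtering rounds, in either direction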;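 also: slope of fluorescence scaled to starting intensity during 10 to 20 s after thallium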
Target sequence (Q9H2X9 whole entry, looked up): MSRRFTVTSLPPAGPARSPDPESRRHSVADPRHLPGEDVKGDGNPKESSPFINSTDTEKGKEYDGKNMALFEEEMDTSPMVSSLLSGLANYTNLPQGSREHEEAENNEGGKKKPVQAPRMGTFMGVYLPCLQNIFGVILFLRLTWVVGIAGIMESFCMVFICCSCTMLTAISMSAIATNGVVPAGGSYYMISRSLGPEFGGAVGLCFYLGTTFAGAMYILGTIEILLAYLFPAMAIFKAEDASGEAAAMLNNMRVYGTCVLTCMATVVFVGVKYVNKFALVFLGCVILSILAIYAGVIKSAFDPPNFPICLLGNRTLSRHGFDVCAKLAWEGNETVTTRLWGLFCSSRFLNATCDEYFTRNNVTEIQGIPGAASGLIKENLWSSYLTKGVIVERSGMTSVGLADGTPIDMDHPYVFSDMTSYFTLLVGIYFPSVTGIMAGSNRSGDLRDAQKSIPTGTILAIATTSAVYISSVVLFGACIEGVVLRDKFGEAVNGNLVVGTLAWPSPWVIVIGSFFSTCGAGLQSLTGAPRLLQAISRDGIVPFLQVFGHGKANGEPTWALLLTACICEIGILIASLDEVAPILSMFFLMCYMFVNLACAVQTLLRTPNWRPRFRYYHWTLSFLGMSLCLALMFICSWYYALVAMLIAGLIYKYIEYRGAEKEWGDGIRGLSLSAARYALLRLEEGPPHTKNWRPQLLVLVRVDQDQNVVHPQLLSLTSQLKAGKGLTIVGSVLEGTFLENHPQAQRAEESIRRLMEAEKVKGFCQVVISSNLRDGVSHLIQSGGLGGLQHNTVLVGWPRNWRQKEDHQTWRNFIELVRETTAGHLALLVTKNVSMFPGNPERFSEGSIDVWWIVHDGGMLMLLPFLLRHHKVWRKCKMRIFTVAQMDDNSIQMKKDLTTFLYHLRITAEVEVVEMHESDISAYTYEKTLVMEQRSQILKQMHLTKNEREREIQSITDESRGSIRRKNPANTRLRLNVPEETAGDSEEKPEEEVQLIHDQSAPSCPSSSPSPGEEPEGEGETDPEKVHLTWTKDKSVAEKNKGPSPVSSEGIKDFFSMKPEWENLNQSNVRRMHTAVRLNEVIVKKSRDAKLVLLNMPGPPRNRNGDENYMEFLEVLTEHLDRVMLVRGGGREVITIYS
INS promoter inh: TRM-6 insulin promoter activity inhibition; inhibition, % at 2 µM; TRM-6 cells (human fetal islet line), insulin promoter-eGFP reporter, imaging; reporter expression induced with tamoxifen; 130,000 compounds, 0.9% hits;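 active = inhibition above the mean plus 3 SD, with well images judged a real hit on visual review, cut at about 60% in these data, passing the limit was not always enough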
ROMK primary: modulates human ROMK potassium channel activity. Tet-inducible ROMK, thallium flux fluorescence; actives lie on both sides. B-score at 10 µM. 130,000 compounds, 2% hits. AID 1918;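 active = signal ratio slope over the read window, or its plate-corrected B-score, at least 3 SD from the plate mean, either direction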;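 also: B-score of the F/F0 ratio slope over 7 to 12 s after thallium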
The depositor's hits bear a star; · = no result given. In the library only some 12% were active in any assay of this set; here they are far more common.

SMILES | Lmaj promast | WT yeast gro inh | Insulin prom up | KCC2 mod | INS promoter inh | ROMK primary
Cc1nc(NC(=O)c2ccccc2)sc1-c1csc(Nc2cccc(F)c2)n1 | 30 | 80* | · | 0.85 | 16 | ·
N#C/C(=N\Nc1ccccc1)C(=N)N1CCCCC1 | 90* | 4 | -0.95 | 0.8 | -58 | -0.39
O=C(N=Nc1c(O)[nH]c2ccc([N+](=O)[O-])cc12)c1ccccc1Cl | · | · | -1.1 | 0.03 | · | ·
CC(=O)NCCNC(=O)c1oc2ccccc2c1CSc1ncn[nH]1 | -6 | -42 | -1.1 | -0.077 | 18 | 0.081
CCOC(=O)c1ccc(NC(=O)N2CCN(c3ccccc3OC)CC2)cc1 | 31 | 6 | 0.15 | -1 | · | ·
COc1ccc(C(OC(=O)c2ccco2)C(=O)NCC2CCCO2)cc1 (stereo not drawn) | 0 | 33 | -0.37 | · | -40 | 1.1
N#CC1=C(N)OC2=C(CCc3ccccc32)C1c1ccccc1 (stereo not drawn) | 16 | 90 | -0.47 | -0.52 | -73 | 1.9
O=C(C1CCC(Cn2c(=O)[nH]c3ccccc3c2=O)CC1)N1CCN(c2ccccc2)CC1 (stereo not drawn) | 38 | 4 | 0.49 | -0.62 | -75 | 0.68
CC(=O)c1cccc(N=Nc2c(-c3ccccc3)[nH]n(-c3ccccc3)c2=O)c1 | 4 | -4 | -0.96 | -0.23 | · | -1.5
CCCCOC(=O)C1=C(C)Nc2ncnn2C1c1cccc(OC)c1 (stereo not drawn) | 61* | -15 | 1.9 | 0.3 | · | ·
CC1CCN(c2cc(N3CCC(C)CC3)c([N+](=O)[O-])cc2/C=C(\C#N)c2nn(-c3ccccc3)c(N)c2C#N)CC1 | -4 | 13 | · | · | 4 | ·
O=C1N=C(N2CCOCC2)S/C1=C/c1cccs1 | -5 | 5 | 1.5 | 0.027 | -9 | ·
CSc1ncc(CN2CCCC(C(=O)c3ccc(C(C)(C)C)cc3)C2)cn1 (stereo not drawn) | 88* | 46 | -0.28 | 0.4 | 4 | -0.086
COc1ccc2cc(C#N)c(SCC(=O)N3CCCC3)nc2c1 | 55* | 18 | -0.06 | -0.3 | 21 | -0.56
O=C(COC(=O)C1=COCCO1)NC(=O)c1ccc(OC(F)F)cc1 | -6 | -15 | -0.21 | 0.058 | -80 | -0.66
Cc1c(NC(=O)CN2C(=O)c3ccccc3C2=O)c(=O)n(-c2ccccc2)n1C | -2 | 7 | 0.69 | · | 14 | -0.31
CC(C)(C)n1nnnc1C(c1cccnc1)N1CCN(c2ccccc2)CC1 (stereo not drawn) | 78* | 5 | 0.02 | 0.36 | 19 | ·
C=CCOc1c(Cl)cc(CNc2nccs2)cc1OC | 11 | 11 | 0.11 | -2.5 | -6 | -0.81
COC(=O)c1ccc(CN2CCCCC2)cc1 | · | · | -0.03 | -0.46 | · | ·
COc1ccc(-c2noc(CSc3nc(N)c(-c4ccccc4)c(=O)[nH]3)n2)cc1OC | 2 | 5 | · | 0.39 | 21 | ·
Cc1c(C)c2cc(Cl)c(O)c(CN3CCCC(C)C3)c2oc1=O (stereo not drawn) | -4 | 66* | 0.39 | -0.58 | -46 | -0.0011
O=C(OC1CCCCC1)c1ccc(NC(=O)c2ccco2)cc1 | 75* | 71* | -0.19 | -1 | -48 | ·
CCCCn1c(N)c(C(=S)NC(=O)CC(C)(C)C)c(=O)n(C)c1=O | 2 | 68* | 0.59 | 28* | · | ·
CCCC(C(=O)NC1CCCC1)N(Cc1ccc2c(c1)OCO2)C(=O)c1snc(C(N)=O)c1N (stereo not drawn) | 54* | 9 | · | 0.045 | 3 | -1.4
OC1(c2ccc3ccccc3c2)CCN(Cc2ccccc2)C1 (stereo not drawn) | 94* | 13 | 0.4 | · | -53 | -2.6
SMILES | Lmaj promast | WT yeast gro inh | Insulin prom up | KCC2 mod | INS promoter inh | ROMK primary
Fc1cccc(/C=N/Nc2nc3ccccc3[nH]2)c1 | 83* | 12 | -0.78 | -0.95 | · | 0.8
Cc1nc(N)sc1Cc1ccc2c(c1)OCO2 | 7 | 12 | 0.18 | · | · | ·
COc1ccc(CCNc2ccc(C(CC(N)=O)NC(=O)Cc3cccc4ccccc34)cc2[N+](=O)[O-])cc1 (stereo not drawn) | · | · | 0.05 | 0.52 | · | ·
COc1ccc(C(=O)/C=C/c2ccccc2OC)c(OC(=O)c2ccc([N+](=O)[O-])cc2)c1 | 56* | · | · | -0.93 | -25 | ·
Cc1ccc(/C=N/Nc2nc(Cl)c(Cl)cc2Cl)s1 | -8 | 7 | 0.48 | 7.6* | 30 | ·
CCOc1cc(/C=C/c2ccc3cccc([N+](=O)[O-])c3n2)ccc1O | 73* | 26 | -0.76 | -0.5 | 43 | -0.014
Oc1ccc(NCc2cccc(OCc3ccccc3)c2)cc1 | 7 | 6 | 0.09 | -1.4 | · | 0.35
CCOC(=O)c1csc(NC(=O)c2cc(=O)c3ccccc3o2)n1 | 4 | -8 | -0.3 | 0.012 | · | 0.8
